# Measurements as given in PubChem BioAssay AID1851 (National Center for Advancing Translational Sciences (NCATS), 2009).
# Where “and” joins values, the source holds several entries; their conditions need not be identical. Identical values can stand only once. About 5,800 (36%) of roughly 16,000 compounds were called active. Not shown: some 23% with an inconclusive outcome. The list shows a part of the results. Unmarked numbers belong to inactive results. Calls follow the shape of the dose curve; as a rule, active = well fitted curve in the direction sought with a large enough effect; inconclusive = small, poorly fitted or top-dose-only effect, or effect the other way; inactive = no such curve, though single readings can be large or run the other way.
# Target: Cytochrome P450 2C19 (Homo sapiens) (UniProt P33261)
# Test: Cytochrome panel assay with activity outcomes
# Details: recombinant CYP, pro-luciferin dealkylation, luminescence, p450-cyp2c19; series mostly up to 57.1 µM; activity, negative = inhibition: at the top concentration
# % is scaled to controls: 0 for no effect and ±100 for the full control effect.
# Cytochrome P450 2C19 (Homo sapiens), sequence (P33261 whole entry, looked up): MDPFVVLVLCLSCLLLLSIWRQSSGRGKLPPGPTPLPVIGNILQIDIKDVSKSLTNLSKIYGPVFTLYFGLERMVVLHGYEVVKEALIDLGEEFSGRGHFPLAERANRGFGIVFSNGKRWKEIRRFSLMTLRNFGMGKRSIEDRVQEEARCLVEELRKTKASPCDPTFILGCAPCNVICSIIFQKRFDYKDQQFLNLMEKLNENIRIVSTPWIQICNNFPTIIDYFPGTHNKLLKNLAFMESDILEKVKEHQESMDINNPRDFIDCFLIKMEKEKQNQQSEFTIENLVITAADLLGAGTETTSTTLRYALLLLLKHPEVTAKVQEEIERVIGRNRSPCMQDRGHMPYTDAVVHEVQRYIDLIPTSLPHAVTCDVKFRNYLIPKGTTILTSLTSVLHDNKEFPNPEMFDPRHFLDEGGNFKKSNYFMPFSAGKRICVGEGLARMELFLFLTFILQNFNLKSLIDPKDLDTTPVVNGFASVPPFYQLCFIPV
SMILES,"activity, negative = inhibition",AC50
CC(C)(C)OC(=O)NCCc1nnc(SCC(=O)Nc2cccc(Cl)c2)o1,–,3.98 µM (active)
COc1cccc(CNC(=O)CCNC(=O)Cn2ccc3ccccc3c2=O)c1,1.62%,–
CNc1ncnc2c1ncn2[C@@H]1O[C@@H](CO)[C@H](O)[C@@H]1O,1.57%,–
Fc1ccc2nc(Nc3nc4c(s3)CCCC4)sc2c1,–,17.8 µM (active)
Cn1cnc2c(NCc3ccccc3)nc(NCCO)nc21,0.577%,–
C[C@@H](C(=O)O)[C@@H]1C[C@@]1(C)[C@@H](NC(=O)OCc1ccccc1)c1ccccc1,-18.6%,–
Cn1cccc1C(=O)N1CCC2(CCN(C(=O)Nc3cccc(F)c3)CC2)CC1,-21.4%,–
CN(C)Cc1ccccc1-c1cncnc1NC1CC1,-12.7%,–
COc1ccc2[nH]cc(CCNc3ccnc(-c4ccc(N(C)C)cc4)n3)c2c1,–,6.31 µM (active)
Nc1cc(=O)[nH]c(N)n1,27.3%,–
COc1ccc(/C=C/C(=O)Nc2ccccc2C(=O)N2CCCC2)cc1,-26.3%,–
CC(C)C(=O)NCCc1nc2ccccc2n1CCCOc1ccc(Cl)cc1,–,2 µM (active)
CCOC(=O)Cc1csc(NC(=O)c2c(-c3c(Cl)cccc3Cl)noc2C)n1,–,3.55 µM (active)
CS(=O)(=O)Nc1ccc(Nc2c3ccccc3nc3ccccc23)cc1,-0.835% [at 11.4 µM],–
C[C@@H](COc1ccccc1)N(CCCl)Cc1ccccc1,–,2 µM (active)
CCCCCCC(C)n1cc(C(C)=O)c(=O)[nH]c1=O (stereo not given),–,15.8 µM (active)
c1ccc(CNc2ncncc2-c2ccoc2)cc1,–,10 µM (active)
OCCN=C1CCCc2c1[nH]c1ccc(Br)cc21,-15.8%,–
O=C1CCCN1CC(O)CS(=O)(=O)c1ccccc1 (stereo not given),-6.21%,–
COCC(=O)N1CCC[C@@]2(CCN(Cc3ccc(C#N)cc3)C2)C1,38.5%,–
CNC[C@@H](SC)c1ccc(O)c(O)c1,-19% [at 11.4 µM],–
CC1=NCC[N@@+]1(CCc1ccccc1)Cc1ccccc1,32.9% [at 11.4 µM],–
CC(C)C[C@H](NC(=O)N1CCCCCC1)C(=O)N[C@H](Cc1cn(C)c2ccccc12)C(=O)N[C@H](Cc1ccccn1)C(=O)O,-10.8%,–

SMILES,"activity, negative = inhibition",AC50
O=C(Nc1nnc(C2CC2)s1)c1ccncc1,–,17.8 µM (active)
COc1cc(/C=C(/NC(=O)c2ccccc2Cl)C(=O)O)cc(OC)c1OC,-19.5%,–
c1ccc([P+](CC[P+](c2ccccc2)(c2ccccc2)c2ccccc2)(c2ccccc2)c2ccccc2)cc1,-40.8% [at 11.4 µM],–
C=CCSc1nc2c(sc3nc(C)cc(C)c32)c(=O)[nH]1,–,6.31 µM (active)
N#CC(C#N)=C(N)/C(C#N)=C/c1ccc(O)cc1,0.416%,–
CCN(CC)C[C@@H](O)CN1CCCCc2nc(C)c(C)cc21,32.1% [at 11.4 µM],–
CN(C)c1ccc(-c2nccc(Nc3ccc(F)cc3)n2)cc1,–,3.16 µM (active)
CCC(=O)NC(=S)Nc1ccc(NC(=O)COc2ccc(Cl)cc2Cl)cc1,–,2.82 µM (active)
COc1ccccc1N1CCN(CCN2C(=O)c3ccccc3C(C)(C)C2=O)CC1,-24%,–
CCNC(=S)NNC(=O)CCn1c2ccccc2c2ccccc21,–,5.01 µM (active)
Cn1nc(C(F)(F)F)c(C(=O)Nc2ccc(F)cc2F)c1Sc1ccc(C(F)(F)F)cc1,–,0.631 µM (active)
CCOc1ccc(-c2cc(CCCC(=O)NCCc3ccc(OC)c(OC)c3OC)no2)cc1,–,1.58 µM (active)
O=C(CSc1c[nH]c2ccccc12)N1CCOCC1,–,1.58 µM (active)
COC(=O)[C@@H]1O[C@@H](SCCN)[C@@H](O)[C@H](O)[C@H]1O,31.9% [at 11.4 µM],–
OC[C@H](S)CS,-35.3% [at 11.4 µM],–
CO[C@H]1[C@@H](OC(N)=O)[C@H](O)[C@@H](Oc2ccc3c(O)c(NC(=O)c4ccc(O)c(CC=C(C)C)c4)c(=O)oc3c2C)OC1(C)C,12.6% [at 25.6 µM],–
O=C(O)CONC(=O)c1cc(OCC(F)(F)F)ccc1OCC(F)(F)F,14.7%,–
Cc1cccc(C(=O)c2ccccc2C(=O)O)c1O,6.75%,–
COc1ccc(/C=N\NC(=O)C2C(=O)NCC2c2ccccc2)cc1O (stereo not given),-11.8%,–
Cn1c(C(F)(F)F)nc2c(=O)oc3ccccc3c21,-18.7%,–
CS(=O)(=O)N1CCC2(CCN(C(=O)Nc3cccc(C#N)c3)CC2)CC1,-27.4%,–
COc1ccc2c(c1OC)C(=O)O[C@@H]2[C@H]1c2c(cc3c(c2OC)OCO3)CCN1C,–,0.158 µM (active)
COc1ccc(COC(=O)N/N=C2/C[C@@H](O)[C@@H](O)[C@@H]3[C@@H]4C(=O)N(c5cccc(Oc6ccccc6)c5)C(=O)[C@H]4CC[C@H]23)cc1,-11% [at 11.4 µM],–

SMILES,"activity, negative = inhibition",AC50
C/C(=N\NC(N)=S)c1ccc[nH]1,20.4% [at 11.4 µM],–
C#CCCCO/N=C1/C[C@@H](O)[C@@H](O)[C@@H]2[C@@H]3C(=O)N(C4CCCCC4)C(=O)[C@H]3CC[C@H]12,4.77% [at 11.4 µM],–
O=C(O)[C@@H]1[C@@H](C(=O)Nc2ncccn2)[C@@H]2C=C[C@@H]1O2,0.77% [at 11.4 µM],–
COc1ccc(CNC(=O)c2csc(Cc3ccc(OC)cc3)n2)cc1,–,8.91 µM (active)
CCC(=O)Nc1nnc(C(C)(C)C)s1,-3.89%,–
COCCNC(=O)[C@H](C)[C@@H]1C[C@@]1(C)[C@@H](NC(=O)OCc1ccccc1)c1ccccc1,–,3.16 µM (active)
O=c1c(-c2cccc(Cl)c2)nc2cncnc2n1Cc1ccccc1Cl,–,5.01 µM (active)
C[N+]1(C)CCc2cc(O)c(O)cc2[C@H]1Cc1ccc(O)c(O)c1,26.9% [at 11.4 µM],–
FC(F)(F)c1ccccc1-c1cncnc1Nc1ccccc1,–,7.94 µM (active)
CC1CSc2nc3sc4c(c3c(=O)n21)CCCC4 (stereo not given),–,15.8 µM (active)
Cc1cnc(CNc2ncnc3ccc(-c4ccccc4C)cc23)cn1,–,15.8 µM (active)
CCOc1ccccc1OCCOc1ccc(F)cc1,–,4.47 µM (active)
CN1CCN(c2ncnc3ccc(-c4ccccc4Cl)cc23)CC1,–,3.98 µM (active)
N=c1n(CCN2CCOCC2)c2ccccc2n1CC(=O)c1ccc(Cl)c(Cl)c1,–,6.31 µM (active)
Cc1ccc(NC(=O)CCc2ccc(S(=O)(=O)NC3CCCCC3)cc2)cc1,–,15.8 µM (active)
CCNc1ncc2nc(-c3ccc(OC)cc3)c(=O)n(Cc3cccs3)c2n1,1.48%,–
O=c1c(-c2ccc(F)c(F)c2)nc2cncnc2n1Cc1ccccc1Cl,–,6.31 µM (active)
CSc1nc2n(n1)C(c1cccc(F)c1)C(C(=O)Nc1ccc(C)cc1C)=C(C)N2 (stereo not given),21.6%,–
CN(C)c1ccc(-c2cncnc2-n2ccnc2)cc1,–,3.98 µM (active)
CC(=O)N1CCC2(CCCN(C(c3ccccc3)c3ccccc3)C2)CC1,–,15.8 µM (active)
CN(CC(=O)O)Cc1c(O)c(Cl)cc(Cl)c1Cl,40.6% [at 11.4 µM],–
Cc1cc(CC(=O)O)n(C)c1C(=O)c1ccc(Cl)cc1,-13.8% [at 25.6 µM],–
CC(Oc1ccccc1)c1ccnn1S(=O)(=O)c1ccccc1 (stereo not given),–,2 µM (active)

SMILES,"activity, negative = inhibition",AC50
CC[C@@]1(O)C(=O)COc2c1cc1n(c2=O)Cc2c-1nc1cccc(C(C)C)c1c2[Si](C)(C)C,27.7%,–
COc1cccc(-c2ccc3ncnc(N4CCNCC4)c3c2)c1,–,3.16 µM (active)
Cc1nc2c(C#N)c(C)[nH]n2c(=O)c1Cc1ccccc1,-16.2%,–
COc1cccc(C(=O)Nc2cc(C(F)(F)F)ccc2Cl)c1,–,7.08 µM (active)
COC(=O)[C@H](CCSC)NC(=O)C/C=C\[C@@H](C)[C@@H](CO)OC,-1.07% [at 11.4 µM],–
O=[N+]([O-])c1ccc(CS(=O)Cc2ccccc2)cc1 (stereo not given),–,1.26 µM (active)
O=C(O)CNc1ccc(C(=O)O)cc1,21.5% [at 11.4 µM],–
COc1ccc2c(=O)cc(-c3ccncc3)oc2c1OC,–,1.58 µM (active)
Cc1ccc2nc(NC(=O)CSCC(=O)OCC(=O)c3ccc(Br)cc3)sc2c1,–,8.91 µM (active)
CCOC(=O)c1c(C)n(C)c2ccc(OC(=O)c3ccco3)cc12,–,5.01 µM (active)
O=C(OCc1nc2ccccc2[nH]1)C12CC3CC(CC(C3)C1)C2,–,2.51 µM (active)
Cc1noc(C)c1-c1nccc(NC2CC2)n1,–,10 µM (active)
O=C(c1ccccc1)c1cc(F)c(N2CCOCC2)cc1Cl,–,0.708 µM (active)
Cc1c(NC(=O)C2CCN(S(=O)(=O)c3ccc(Cl)cc3)CC2)c(=O)n(-c2ccccc2)n1C,–,inactive
C=CC[C@@H]1C=C[C@H](Oc2ccc(C)cc2)[C@H](COC(=O)NCc2cccc3ccccc23)O1,–,1.26 µM (active)
CC(C)c1nc2oc3ccccc3c(=O)c2c(=O)n1-c1ccccc1,4.63%,–
CC(C)(C)Cn1nc(-c2ccc(Cl)cc2)c2c(N)ncnc21,-23%,–
COc1ccc(O[C@H]2C=C[C@@H](c3ccccc3)O[C@H]2COC(=O)CC/C(C)=N\O[C@@H](C)CN2CCCCc3nc(C)c(C)cc32)cc1,–,5.01 µM (active)
COc1ccccc1-c1nccc(NCc2cccc(C)c2)n1,–,10 µM (active)
NNCCc1ccccc1,–,794 nM (active) and 316 nM (active)
CC(C)SC(=N)N,13.8%,–
